Assay results as given in the supplement of paper PMC10849652.
Targets with a hit are over-represented here; the source holds about 7,900 in all. About 0.6% of all pairs of compound and target were hits.

Compound: Cc1ccc(NC(=O)c2ccc(CN3CC[C@H](N(C)C)C3)c(C(F)(F)F)c2)cc1Nc1nccc(-c2cncnc2)n1 [bafetinib]
Test: log2 fold change, soluble protein after heating vs DMSO (PISA); higher = thermal stabilisation; K562 cells, 10 uM, 30 min; active = over 0.2 and 3.5 SD of the protein, either way, in both replicates (recomputed)
Procedure, shortened: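 Thermal stability values are relative to control samples and come from duplicates. They are expressed as log2 fold changes. For measurement, K562 cells (2×10^6 cells/mL) received 10 μM compound for 30 min, and aliquots were heated for 3 min over 48°C-58°C, pooled, and extracted at 4°C in PBS with 0.5% NP-40. Soluble protein, the supernatant after 21,000xg for 90 min, was quantified by TMTpro 16plex LC-MS/MS with equalised channel sums.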

Chain of UniProt Q9Y6H1 (Q9Y6H1 whole entry, looked up): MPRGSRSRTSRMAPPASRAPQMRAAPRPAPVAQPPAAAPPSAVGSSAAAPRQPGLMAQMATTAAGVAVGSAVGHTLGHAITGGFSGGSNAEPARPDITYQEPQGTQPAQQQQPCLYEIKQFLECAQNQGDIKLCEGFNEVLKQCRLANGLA
Chain of UniProt P48509 (P48509 whole entry, looked up): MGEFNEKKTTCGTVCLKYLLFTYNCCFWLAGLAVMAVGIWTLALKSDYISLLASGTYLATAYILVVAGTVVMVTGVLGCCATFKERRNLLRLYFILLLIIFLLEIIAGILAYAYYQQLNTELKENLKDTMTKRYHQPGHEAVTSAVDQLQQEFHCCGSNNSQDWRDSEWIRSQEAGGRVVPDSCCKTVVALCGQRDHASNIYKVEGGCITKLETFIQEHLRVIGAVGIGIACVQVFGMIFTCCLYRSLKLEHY
Chain of UniProt Q96JB5 (Q96JB5 whole entry, looked up): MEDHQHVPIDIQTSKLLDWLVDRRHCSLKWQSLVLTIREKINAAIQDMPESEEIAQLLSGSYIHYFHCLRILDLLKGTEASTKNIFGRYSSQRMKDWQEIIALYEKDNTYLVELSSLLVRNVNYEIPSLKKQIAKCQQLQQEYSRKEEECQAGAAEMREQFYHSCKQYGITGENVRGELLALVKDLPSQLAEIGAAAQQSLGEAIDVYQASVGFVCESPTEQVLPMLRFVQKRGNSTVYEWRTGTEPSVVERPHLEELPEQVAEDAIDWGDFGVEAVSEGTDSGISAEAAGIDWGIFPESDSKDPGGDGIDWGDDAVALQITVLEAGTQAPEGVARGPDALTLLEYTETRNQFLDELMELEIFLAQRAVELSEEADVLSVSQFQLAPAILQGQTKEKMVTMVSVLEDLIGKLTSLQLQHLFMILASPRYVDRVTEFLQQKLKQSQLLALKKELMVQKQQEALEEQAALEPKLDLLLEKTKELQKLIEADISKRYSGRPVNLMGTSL
Chain of UniProt Q99439 (Q99439 whole entry, looked up): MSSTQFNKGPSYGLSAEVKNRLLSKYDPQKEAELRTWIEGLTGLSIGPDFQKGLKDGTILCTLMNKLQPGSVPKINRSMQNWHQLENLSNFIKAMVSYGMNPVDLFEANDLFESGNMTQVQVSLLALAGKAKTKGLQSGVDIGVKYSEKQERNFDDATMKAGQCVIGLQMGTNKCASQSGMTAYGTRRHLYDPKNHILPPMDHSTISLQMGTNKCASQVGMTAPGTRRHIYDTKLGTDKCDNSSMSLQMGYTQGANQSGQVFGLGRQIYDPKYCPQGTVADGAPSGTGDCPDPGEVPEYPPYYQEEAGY
Chain of UniProt P19784 (P19784 whole entry, looked up): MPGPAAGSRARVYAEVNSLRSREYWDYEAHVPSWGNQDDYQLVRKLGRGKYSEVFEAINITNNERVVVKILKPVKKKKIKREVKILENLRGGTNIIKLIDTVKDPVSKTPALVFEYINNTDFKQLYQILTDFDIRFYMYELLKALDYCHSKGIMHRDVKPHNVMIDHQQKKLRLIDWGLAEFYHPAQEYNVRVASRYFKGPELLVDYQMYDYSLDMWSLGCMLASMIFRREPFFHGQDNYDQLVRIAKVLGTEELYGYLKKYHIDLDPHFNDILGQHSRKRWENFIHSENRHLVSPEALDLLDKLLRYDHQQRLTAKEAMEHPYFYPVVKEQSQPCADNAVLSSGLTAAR
Chain of UniProt P0C0L4 (P0C0L4 whole entry, looked up): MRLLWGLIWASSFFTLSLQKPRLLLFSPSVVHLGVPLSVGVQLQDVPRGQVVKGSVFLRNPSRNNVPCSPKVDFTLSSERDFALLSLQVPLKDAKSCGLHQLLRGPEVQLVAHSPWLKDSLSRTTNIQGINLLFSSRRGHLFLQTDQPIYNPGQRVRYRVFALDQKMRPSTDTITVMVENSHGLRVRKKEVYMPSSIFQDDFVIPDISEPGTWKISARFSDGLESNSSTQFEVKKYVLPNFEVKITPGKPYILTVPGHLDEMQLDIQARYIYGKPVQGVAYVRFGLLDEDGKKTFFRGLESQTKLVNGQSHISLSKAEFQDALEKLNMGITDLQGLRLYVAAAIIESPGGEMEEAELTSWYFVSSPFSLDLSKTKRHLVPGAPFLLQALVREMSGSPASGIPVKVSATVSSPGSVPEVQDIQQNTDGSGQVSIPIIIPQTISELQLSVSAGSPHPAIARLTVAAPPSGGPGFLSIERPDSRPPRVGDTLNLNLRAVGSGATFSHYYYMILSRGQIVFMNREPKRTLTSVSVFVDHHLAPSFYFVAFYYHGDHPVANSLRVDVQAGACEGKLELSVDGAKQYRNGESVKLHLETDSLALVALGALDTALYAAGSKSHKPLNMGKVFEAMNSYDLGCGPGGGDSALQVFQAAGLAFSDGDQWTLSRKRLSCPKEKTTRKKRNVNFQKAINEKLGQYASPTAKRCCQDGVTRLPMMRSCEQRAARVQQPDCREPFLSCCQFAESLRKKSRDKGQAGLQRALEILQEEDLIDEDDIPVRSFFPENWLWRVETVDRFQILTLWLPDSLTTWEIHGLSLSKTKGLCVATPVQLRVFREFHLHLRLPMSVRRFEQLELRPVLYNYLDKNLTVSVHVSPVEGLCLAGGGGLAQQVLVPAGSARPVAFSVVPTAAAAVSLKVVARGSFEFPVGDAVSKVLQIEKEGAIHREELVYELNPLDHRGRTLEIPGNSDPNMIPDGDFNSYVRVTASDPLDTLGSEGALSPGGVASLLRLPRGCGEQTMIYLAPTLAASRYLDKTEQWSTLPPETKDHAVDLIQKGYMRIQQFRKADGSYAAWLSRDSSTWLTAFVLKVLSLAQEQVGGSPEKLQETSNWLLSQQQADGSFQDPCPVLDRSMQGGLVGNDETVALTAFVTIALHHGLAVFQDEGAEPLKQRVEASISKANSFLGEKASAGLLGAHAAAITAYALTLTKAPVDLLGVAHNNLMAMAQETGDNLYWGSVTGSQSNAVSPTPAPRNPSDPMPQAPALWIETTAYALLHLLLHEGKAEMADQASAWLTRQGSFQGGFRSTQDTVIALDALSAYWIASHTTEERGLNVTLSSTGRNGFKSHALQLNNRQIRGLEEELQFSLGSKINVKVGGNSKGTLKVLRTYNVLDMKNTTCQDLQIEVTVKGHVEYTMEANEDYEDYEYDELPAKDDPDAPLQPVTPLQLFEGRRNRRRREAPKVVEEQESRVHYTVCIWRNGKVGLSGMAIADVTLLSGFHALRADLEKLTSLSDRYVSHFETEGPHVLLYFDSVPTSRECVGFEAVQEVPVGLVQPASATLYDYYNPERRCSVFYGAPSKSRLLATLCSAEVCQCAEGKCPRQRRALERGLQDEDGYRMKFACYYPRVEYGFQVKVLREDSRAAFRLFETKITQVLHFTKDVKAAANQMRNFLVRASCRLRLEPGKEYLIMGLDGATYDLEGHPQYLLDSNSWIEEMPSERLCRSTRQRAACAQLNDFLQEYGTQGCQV
Chain of UniProt Q00536 (Q00536 whole entry, looked up): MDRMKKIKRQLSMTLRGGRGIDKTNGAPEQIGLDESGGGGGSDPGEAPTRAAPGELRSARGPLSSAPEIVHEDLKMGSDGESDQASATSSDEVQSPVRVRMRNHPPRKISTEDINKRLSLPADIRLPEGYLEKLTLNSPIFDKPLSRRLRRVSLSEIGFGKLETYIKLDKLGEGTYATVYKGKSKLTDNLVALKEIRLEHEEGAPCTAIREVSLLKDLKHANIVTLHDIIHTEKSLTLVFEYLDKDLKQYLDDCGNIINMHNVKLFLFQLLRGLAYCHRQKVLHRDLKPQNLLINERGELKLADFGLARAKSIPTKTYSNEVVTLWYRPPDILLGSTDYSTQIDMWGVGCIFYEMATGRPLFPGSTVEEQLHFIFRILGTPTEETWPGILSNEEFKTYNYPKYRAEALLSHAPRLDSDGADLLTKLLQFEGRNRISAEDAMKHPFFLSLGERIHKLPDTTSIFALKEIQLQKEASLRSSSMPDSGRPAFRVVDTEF
Chain of UniProt P41208 (P41208 whole entry, looked up): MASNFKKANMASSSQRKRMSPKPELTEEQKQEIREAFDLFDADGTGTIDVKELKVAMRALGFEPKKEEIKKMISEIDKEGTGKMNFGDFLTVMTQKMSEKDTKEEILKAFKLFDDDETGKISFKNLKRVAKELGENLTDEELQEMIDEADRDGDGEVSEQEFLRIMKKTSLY
Chain of UniProt P51790 (P51790 whole entry, looked up): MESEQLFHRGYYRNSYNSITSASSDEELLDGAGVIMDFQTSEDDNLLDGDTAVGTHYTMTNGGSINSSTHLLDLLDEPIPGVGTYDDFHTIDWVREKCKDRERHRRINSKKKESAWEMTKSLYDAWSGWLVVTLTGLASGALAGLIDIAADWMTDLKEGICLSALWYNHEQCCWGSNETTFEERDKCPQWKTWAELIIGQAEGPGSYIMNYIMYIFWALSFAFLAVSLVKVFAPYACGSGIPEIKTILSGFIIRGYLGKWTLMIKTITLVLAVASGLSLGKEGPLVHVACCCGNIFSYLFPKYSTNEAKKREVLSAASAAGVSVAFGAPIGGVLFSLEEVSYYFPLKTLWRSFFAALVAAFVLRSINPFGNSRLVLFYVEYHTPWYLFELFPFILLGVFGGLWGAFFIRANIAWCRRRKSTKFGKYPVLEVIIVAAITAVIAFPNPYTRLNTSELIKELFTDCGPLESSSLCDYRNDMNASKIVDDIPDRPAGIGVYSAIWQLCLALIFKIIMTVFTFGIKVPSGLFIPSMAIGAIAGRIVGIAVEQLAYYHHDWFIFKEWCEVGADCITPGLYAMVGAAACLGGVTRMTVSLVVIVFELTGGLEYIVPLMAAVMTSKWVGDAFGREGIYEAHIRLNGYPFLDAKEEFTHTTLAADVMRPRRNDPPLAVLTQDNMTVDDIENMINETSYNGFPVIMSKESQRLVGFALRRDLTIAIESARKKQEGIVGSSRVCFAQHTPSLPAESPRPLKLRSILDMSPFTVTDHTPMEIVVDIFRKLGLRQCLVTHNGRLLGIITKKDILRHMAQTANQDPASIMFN
Chain of UniProt P20674 (P20674 whole entry, looked up): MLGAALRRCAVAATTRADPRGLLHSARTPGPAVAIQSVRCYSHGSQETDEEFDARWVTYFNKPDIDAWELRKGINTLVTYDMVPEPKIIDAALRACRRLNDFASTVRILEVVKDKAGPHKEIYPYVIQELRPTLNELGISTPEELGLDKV

Row | Target | log2 fold change
1 | CD151 (UniProt P48509) | 0.135 (inactive)
2 | CBX1 (UniProt P83916) | -0.037 (inactive)
3 | CHCHD2 (UniProt Q9Y6H1) | -0.026 (inactive)
4 | CCNK isoform 4 (UniProt O75909) | 0.106 (inactive)
5 | CBR1 (UniProt P16152) | 0 (inactive)
6 | CASP2 (UniProt P42575) | 0.041 (inactive)
7 | COCH (UniProt O43405) | 0.076 (inactive)
8 | CTBS (UniProt Q01459) | -0.483 (active)
9 | CDKN2AIP (UniProt Q9NXV6) | 0.034 (inactive)
10 | CBS (UniProt P35520) | -0.031 (inactive)
11 | COMT (UniProt P21964) | 0.011 (inactive)
12 | CCDC9 (UniProt Q9Y3X0) | -0.011 (inactive)
13 | CHD4 isoform 2 (UniProt Q14839) | 0.068 (inactive)
14 | COX5A (UniProt P20674) | -0.079 (inactive)
15 | CLCN3 (UniProt P51790) | -0.112 (inactive)
16 | C4A (UniProt P0C0L4) | -0.316 (inactive)
17 | CCAR2 isoform 2 (UniProt Q8N163) | 0.007 (inactive)
18 | COPS4 (UniProt Q9BT78) | 0.003 (inactive)

Row | Target | log2 fold change
19 | CDK16 isoform 2 (UniProt Q00536) | 0.038 (inactive)
20 | COPS3 (UniProt Q9UNS2) | -0.05 (inactive)
21 | C4orf33 (UniProt Q8N1A6) | -0.143 (inactive)
22 | COPS8 (UniProt Q99627) | -0.021 (inactive)
23 | CDK5RAP3 isoform 4 (UniProt Q96JB5) | 0.039 (inactive)
24 | CCZ1 (UniProt P86791) | -0.127 (inactive)
25 | CSTF2 (UniProt P33240) | -0.05 (inactive)
26 | COX6B1 (UniProt P14854) | -0.081 (inactive)
27 | CNDP2 (UniProt Q96KP4) | -0.03 (inactive)
28 | CPQ (UniProt Q9Y646) | -0.207 (active)
29 | CA1 (UniProt P00915) | -0.017 (inactive)
30 | CNN2 (UniProt Q99439) | -0.001 (inactive)
31 | CSNK2A2 (UniProt P19784) | -0.042 (inactive)
32 | CNOT2 (UniProt Q9NZN8) | -0.002 (inactive)
33 | CRK (UniProt P46108) | -0.586 (active)
34 | CETN2 (UniProt P41208) | -0.029 (inactive)
35 | CPSF1 (UniProt Q10570) | 0.026 (inactive)
36 | CSTF3 (UniProt Q12996) | -0.004 (inactive)
